# From PubChem BioAssay
# RORg inh: blocks mouse ROR gamma transcriptional activity; Potency, µM (doses to about 53.6 µM), without a hit: at the top dose activity change, negative = inhibition, most hits filed as inhibitors; hit rate 5.4% among 310,000; P51450; Drosophila S2 Gal4-RORgamma UAS-luciferase reporter, 20 h; AID 2551; further: potency means the concentration at half of the fitted maximal effect; nearly all actives have a fitted effect of over 60% in size
# Target sequence (P51450 whole entry, looked up, the tested form may be a part): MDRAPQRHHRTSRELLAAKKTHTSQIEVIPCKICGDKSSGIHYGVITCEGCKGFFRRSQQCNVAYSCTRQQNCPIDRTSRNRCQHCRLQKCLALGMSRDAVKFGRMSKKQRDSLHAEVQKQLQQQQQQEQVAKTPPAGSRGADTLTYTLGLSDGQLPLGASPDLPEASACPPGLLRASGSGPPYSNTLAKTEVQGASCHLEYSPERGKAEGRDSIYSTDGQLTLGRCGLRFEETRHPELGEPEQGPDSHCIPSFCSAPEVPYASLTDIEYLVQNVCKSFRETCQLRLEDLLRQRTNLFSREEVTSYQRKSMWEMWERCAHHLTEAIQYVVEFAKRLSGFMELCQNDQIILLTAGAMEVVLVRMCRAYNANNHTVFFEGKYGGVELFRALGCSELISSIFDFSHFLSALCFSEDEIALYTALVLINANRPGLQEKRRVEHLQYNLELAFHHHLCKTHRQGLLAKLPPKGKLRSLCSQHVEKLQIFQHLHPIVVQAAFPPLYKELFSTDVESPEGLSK
#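 Luciferase reporter read in Schneider cells carrying Gal4-RORγ (mouse) and UAS-Photinus luciferase; cells given compound 1 h before 700 uM copper sulfate induction, then incubated 20 h at ambient temperature.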
# DT40 TDP1 no CPT: qHTS for Inhibitors of human tyrosyl-DNA phosphodiesterase 1 (TDP1): qHTS in cells in absence of CPT; DT40 Tdp1-/- hTDP1 cells, no CPT, ATP luminescence, 48 h; Potency, µM (top dose mostly 46.2 µM), for the others: at the highest dose activity change, negative = growth inhibition, hits mostly inhibitors; hit rate 15% among 420,000; AID 686978, 2013; further: potency means the concentration at half of the fitted maximal effect; nearly all actives have a fitted effect of over 55% in size
#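 Camptothecin absent (DMSO only). Human TDP1-complemented DT40 knockout cells, 400 cells/well, 37 °C for minimum 48 hr; ATP measured via CellTiter-Glo, 30 min dark incubation, luminescence.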
# ELG1 DNA repair: blocks ELG1-dependent DNA repair in HEK293T cells; hit rate 2.3% among 330,000; AID 504467; Potency, µM (highest dose often 46.1 µM), inactives show top-dose activity change, negative = inhibition, most hits filed as inhibitors; HEK293T ELG1-luciferase reporter, luminescence, 16 h; DNA damage induced by 5-fluorouridine; further: potency means the concentration at half of the fitted maximal effect; nearly all actives have a fitted effect of over 55% in size
#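 Luminescence from the luciferase reporter, measured 30 min after ONE-Glo reagent at room temperature, was the read-out. Beforehand, 2,000 cells per well were exposed for 16 hr at 37 °C to 5-fluorouridine together with compound or vehicle.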
# TDP1 cell CPT: DT40-hTDP1 cell growth loss with CPT; chicken DT40 Tdp1-/-;hTDP1 cells + 20 nM CPT, ATP luminescence, 48 h; Potency, µM (top dose mostly 46.2 µM), inactives show top-dose activity change, negative = growth inhibition, actives largely listed as inhibitors; hit rate 12% among 420,000; AID 686979; further: potency means the concentration at half of the fitted maximal effect; nearly all actives have a fitted effect of over 55% in size
#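 Chicken DT40 Tdp1-/- cells complemented with human TDP1, 400 cells/well, exposed to compounds plus 20 nM camptothecin for at least 48 h at 37 C; viability read as ATP content by CellTiter-Glo luminescence.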
# IL1B secr inh: inhibitors of inflammasome signaling (IL-1 beta secretion) | activity change, % at 57.5 µM | THP-1 LPS/ATP IL-1B secretion, AlphaLISA, 16 h; stronger effect = lower value | hit rate 4.7% among 360,000 | AID 743279; in the data active means activity change below about -50%; inconclusive means mostly about -30% to -49%
#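 THP-1 cells pretreated 1 hr with compounds (up to 57.5 uM final), then stimulated with LPS (250 ng/mL final) plus ATP (1.25 mM final); secreted IL-1B measured by AlphaLISA after 16 hr, decreased signal indicating inhibition.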
# VP16 counter: inhibits Gal4-VP16 luciferase reporter, ROR gamma counter-screen; Drosophila S2 Gal4-VP16 UAS-luciferase, luminescence, 20 h; Potency, µM (top dose mostly 53.6 µM), without a hit: at the top dose activity, negative = inhibition, hits mostly inhibitors; hit rate 3.5% among 310,000; AID 2546;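 further: Gal4-VP16 expression switched on by copper sulfate through the metallothionein promoter; potency means the concentration at half of the fitted maximal effect; nearly all actives have a fitted effect of over 50% in size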
# Numbers without * were called inactive; u = inconclusive; x = no result given; [ ] = remark or other dose. Shown are actives, neighbours in structure and some others; about 21% of the full set was active somewhere. Unless noted, the call rests on the fitted dose curve; in most records, active means well fitted curve in the direction sought with a large enough effect; inconclusive means small, poorly fitted or top-dose-only effect, or another doubt; inactive means no such curve, though single readings can be large; an effect the other way counts as inactive or inconclusive. On the % scale 0 is the no-effect control and ±100 the full control effect.
SMILES,RORg inh,DT40 TDP1 no CPT,ELG1 DNA repair,TDP1 cell CPT,IL1B secr inh,VP16 counter
CC(=O)c1ccc(Oc2nc3c(c(=O)n(C)c(=O)n3C)n2C)cc1,-3.8%,1.5%,-9.7%,15.5%,18.8,2.5%
COc1ccc(S(=O)(=O)N(CC(=O)NC(C)c2ccccc2)c2ccc(C)cc2)cc1OC (stereo not drawn),x,5.8µM*,x,u,x,x
Nc1ccc(N2CCN(c3ccc(Cl)c(Cl)c3)CC2)cc1,-22.5%,9.2µM*,u,11.6µM*,-5.6,-8.0%
CCn1c2ccccc2c2nnc(SC3CCOC3=O)nc21 (stereo not drawn),x,-9.6%,x,-17.0%,x,x
CCOC1=C2CN(S(=O)(=O)c3ccc(C)cc3)[C@@H](c3ccccc3)C[C@H]2[C@H]2C(=O)N(c3ccccc3)C(=O)[C@H]2C1,x,13.0%,x,5.3%,-7.9,x
Cc1c(NC(=O)c2cnn3c2NC(c2ccccc2)CC3C(F)(F)F)c(=O)n(-c2ccccc2)n1C (stereo not drawn),0.3%,-9.7%,0.4%,-21.5%,7.4,-2.5%
N[C@H](C(=O)O)[C@H]1C[C@H]1C(=O)O,x,-25.9%,x,-26.1%,x,x
Cc1ccc(C)c(NC(=O)Cn2c(=O)n(Cc3ccco3)c(=O)c3ccc(C(=O)NC4CCCC4)cc32)c1,x,16.4µM*,x,u,x,x
CCCn1c(SCc2nc(-c3cccs3)no2)nnc1-c1ccncc1,12.4%,u,-2.3%,-25.9%,-1.0,-9.9%[0.365 µM]
Cc1ccccc1CNC(=O)C(=O)NCCC1CCCCN1S(=O)(=O)c1cccs1 (stereo not drawn),x,u,u,18.4µM*,-23.5,x
Cc1ccc(NC(=O)c2nc[nH]c2C(=O)NCc2ccccc2)cc1,x,u,-25.5%,u,-14.6,x
CCC(=O)N1CCCc2cc(S(=O)(=O)N3CCN(c4ncccn4)CC3)ccc21,-0.5%,u,u,14.6µM*,-1.2,-4.2%
O=S1(=O)CC(N2CCCCC2)CN1Cc1cn(Cc2cccc(Cl)c2)nn1 (stereo not drawn),x,-14.2%,x,-11.0%,6.5,x
COc1ccc(-c2cc(C(=O)Nc3cc(OC)c(OC)c(OC)c3)[nH]n2)c(C)c1,x,11.6µM*,x,23.1µM*,-22.5,x
COc1ccc(N(CC(=O)NCCSCc2ccco2)S(=O)(=O)c2ccccc2)cc1Cl,17.1%,20.6µM*,-26.3%,14.6µM*,-2.9,u
CCNc1nc(NC(C)C)nc(Nn2cnnc2)n1,-5.5%,-15.2%,16.2%,4.0%,8.8,-6.7%
C[C@H]1CN([C@@H](C)CO)C(=O)c2cc(Br)cnc2O[C@H]1CN(C)C(=O)Cc1ccccn1,x,-15.7%,x,0.7%,7.7,x
COc1ccc(OC)c(-c2cc(C(=O)NCc3cccs3)no2)c1,42.0%,u,u,20.6µM*,-13.9,-10.1%
CC(C)(C)c1ccc(C(=O)c2c[nH]c(C(=O)NCc3cccnc3)c2)cc1,u,16.4µM*,-19.6%,18.4µM*,-11.3,u
CC1=C(C(=O)Nc2ccccc2C)C(c2cccs2)n2nc(SCc3ccccc3)nc2N1 (stereo not drawn),x,20.6µM*,x,20.6µM*,x,x
CC(C(=O)N1CCN(c2ccc(Cl)cc2)CC1)c1ncc(C(F)(F)F)cc1Cl (stereo not drawn),u,23.1µM*,-9.7%,18.4µM*,u,-5.2%
COc1ccccc1CNC(=O)c1ccc2c(c1)CCN2S(=O)(=O)c1ccccc1,x,8.2µM*,x,u,x,x
Cc1cc(N2CCC(C)CC2)nc2ccc(NC(=O)Cc3ccccc3Br)cc12,x,13µM*,x,20.6µM*,x,x
O=S(=O)(Nc1ccc(N=Nc2ccccc2)cc1)c1ccccc1,-8.8%,u,3.3%,u,-87.8*,u
Cc1ccccc1-c1nccc(NCc2cccs2)n1,u,u,x,u,x,1.2%
SMILES,RORg inh,DT40 TDP1 no CPT,ELG1 DNA repair,TDP1 cell CPT,IL1B secr inh,VP16 counter
Cc1cc(C(=O)NNC(=O)/C=C/c2ccco2)c(C)o1,x,3.9%,5.3%,6.8%,-3.4,x
COc1ccc(N(CC(=O)NCc2ccco2)S(C)(=O)=O)cc1Cl,-0.1%,-1.9%,13.3%,15.0%,2.6,1.8%
Cc1ccc(-c2nc3ccc(Cl)cn3c2CC(C)(C)C)cc1,x,-27.0%,x,u,26.9,x
CCCCCCSc1ccc(-c2nc3ccc(C)cn3c2NCCCC)cc1OC,x,9.2µM*,x,11.6µM*,-23.8,x
CCOc1ccc(N2C(=O)S/C(=C\c3ccc(O)c(OCC)c3)C2=O)cc1,9.2%,16.4µM*,u,-100.5%,-53.0*,-10.3%
C/C(=C\c1ccc(Cl)cc1)C(=O)c1c(C)cc(C)[nH]c1=O,-28.3%,u,u,u,-18.9,-10.5%
CCN(CC)c1ccc(C(=O)OCC(=O)Nc2ccccc2-c2ccccc2)cc1,-33.3%,18.4µM*,u,u,21.2,u
CCN(Cc1nc(-c2ccccc2)no1)C(=O)c1ccc2c(c1)OCO2,19.1%,-19.2%,23.2%,1.2%,27.2,2.1%
O=C(CCN1CCOCC1)c1ccccc1,u,3.55µM*,-9.6%,2.59µM*,-72.2*,-4.2%
COc1cc(C(=O)N2CCN(c3ncnc4sc(C)c(C)c34)CC2)cc(OC)c1OC,u,u,6.51µM*,u,-18.8,3.98µM*
O=C(CCl)NCCNC(=O)c1cc(OCC(F)(F)F)ccc1OCC(F)(F)F,13.8%,u,-11.0%,u,-60.2*,-7.2%
Cn1nc(C(C)(C)C)cc1N1C(=O)CCC1(C)C(=O)NC1CCCCC1 (stereo not drawn),x,-0.2%,x,-7.8%,36.8,x
Cc1csc2nc(COC(=O)c3cccc(NC(=O)COc4ccc(Cl)cc4)c3)cc(=O)n12,x,-0.6%,x,-4.6%,x,x
CC(C)CC(=O)Nc1ccccc1OCc1cc(=O)n2ccccc2n1,x,-18.5%,x,u,x,x
O=C(OCc1ccccc1)N1CCCCC1c1c(Cl)cccc1Br (stereo not drawn),x,u,x,u,19.2,x
CC1(C(=O)NS(=O)(=O)c2ccc(Cl)s2)CCN1C(=O)Cc1ccc(-c2ccccc2)cc1 (stereo not drawn),x,17.4%,x,5.5%,29.4,x
CS(=O)(=O)N1CCc2cc(S(=O)(=O)NCc3ccccc3Cl)ccc21,x,-28.7%,x,-23.6%,x,x
CCCCNC(=O)c1ccc2c(c1)N(Cc1ccc(F)cc1)C(=O)c1ccccc1S2=O (stereo not drawn),x,18.4µM*,x,23.1µM*,x,x
CCC[n+]1c(C)sc2c3c(ccc21)CCCC3,-5.8%,2.31µM*,u,1.84µM*,-96.8*,-12.4%
CCCCCC(=O)Nc1ccc(N2CCN(CC)CC2)c(Cl)c1,44.4%,u,u,35.5µM*,-7.0,u
COc1cc(/C=C(\C#N)c2ccccn2)ccc1OCc1ccc(Cl)cc1,u,23.1µM*,u,u,-11.5,-12.4%
CCOC(=O)N=Nc1c(O)n(Cc2ccccc2)c2ccccc12,u,u,-1.8%,u,-1.9,-0.9%
